{"source": "PubChem BioAssay (EPA / NIEHS)", "note": "The source holds several records for some structures; these can differ, active in one and inactive in another. Activity calls are given as the source filed them. Rule for the calls: active = hit-call score of the fitted dose curve at least 0.9, where 1 is the maximum; inactive = score below 0.9."}
{"test": "ATG_PBREM_CIS: Attagene CIS-FACTORIAL HepG2 Assay for human Phenobarbital-responsive Enhancer Module (PBREM) (AID 2282955)", "details": "HepG2 PBREM cis-reporter, Attagene multiplexed transcription; actives raise or lower the signal", "method": "ATG_CIS is a cell-based, multiplexed-readout assay that uses HepG2, a human liver cell line, with measurements taken at 24 hours after chemical dosing in a 24-well plate.ATG_PBREM_CIS is one of 52 assay component(s) measured or calculated from the ATG_CIS assay. It is designed to make measurements of mRNA induction, a form of inducible reporter, as detected with fluorescence intensity signals by Reverse transcription polymerase chain reaction (RT-PCR) and Capillary electrophoresis technology.Data from the assay component ATG_PBREM_CIS was analyzed into 1 assay endpoint. This assay endpoint, ATG_PBREM_CIS, was analyzed with bidirectional fitting relative to DMSO as the negative control and baseline of activity. Using a type of inducible reporter, measures of mRNA for gain or loss-of-signal activity can be used to understand the reporter gene at the transcription factor-level as they relate to the gene NR1I3. Furthermore, this assay endpoint can be referred to as a primary readout, because this assay has produced multiple assay endpoints where this one serves a reporter gene function. To generalize the intended target to other relatable targets, this assay endpoint is annotated to the nuclear receptor intended target family, where the subfamily is non-steroidal.\nHuman liver HepG2 cells are transiently transfected with multiple reporter transcription units (MRTUs) in 6-well plates using FuGene 6 reagent (Roche; 3 ml FuGene/1 mg DNA). The MRTU constructs are regulated by a cis-regulating element (promoter). […] A major difference between the CIS and TRANS system is that in CIS activities of endogenous TFs are measured, whereas the TRANS assay evaluates changes in activities of exogenous, chimeric NR-Gal4 proteins. […] At the end of 24 hour incubation, total RNA was isolated using TriZol reagent (Invitrogen). The isolated RNA is then reverse-transcribed using oligo(dT) primer and Mo-MLV reverse transcriptase (Invitrogen) with DNAse I (Ambion) treatment for 30 min. The one-tenth of the produced cDNA was amplified by PCR using Taq DNA polymerase (Invitrogen) and two reporter sequence-specific primers. The PCR products were fluorescently labeled by primer extension with 6-arboxyfluorescein (6-FAM) 5'-labeled reporter sequence-specific primer (2 min at 95 C, 20 s at 68 C and 10 min at 72 C) and these products were digested with 5U of HpaI (New England Biolabs) for 2h at 37 C. The fragments were purified using Qiaquick PCR columns (Qiagen), analyzed on an ABI 3130xL genetic analyzer (Applied Biosystems) with peak positions identified by using a set of X-rhodamine (ROX)-labeled MapMarker1000 molecular weight standards (BioVentures). The raw capillary electrophoresis data was processed using Attagraph software (Attagene)."}
{"molecule": "O=C(CC(=O)C(F)(F)C(F)(F)F)C(F)(F)F", "outcome": "inactive"}
{"molecule": "FC1CC(F)(F)C(F)(F)C1(F)F", "note": "(stereo not given)", "outcome": "inactive"}
{"molecule": "COC(OC(C)=O)c1ccccc1", "note": "(stereo not given)", "outcome": "inactive"}
{"molecule": "FC(F)(F)C(F)(F)C(F)(F)C(F)(F)C(F)(F)C(F)(F)CCS", "outcome": "inactive"}
{"molecule": "[Co]", "outcome": "inactive"}
{"molecule": "OCCCC(F)(F)C(F)(F)C(F)(F)C(F)(F)C(F)(F)C(F)(F)C(F)(F)F", "outcome": "inactive", "AC50": "150 µM (active)"}
{"molecule": "CCc1ccc(C(c2ccc(CC)cc2)C(Cl)Cl)cc1", "outcome": "inactive"}
{"molecule": "FC(F)(I)C(F)(F)C(F)(F)C(F)(F)I", "outcome": "inactive"}
{"molecule": "O=C(O)C(F)(F)C(F)(F)C(F)(F)C(F)(F)C(F)(F)C(F)(F)C(F)(F)C(F)(F)C(F)(F)C(F)(F)C(F)(F)C(F)(F)F", "outcome": "inactive"}
{"molecule": "CCCCCCCCCCCCCCCC[N+](C)(C)Cc1ccccc1", "outcome": "inactive"}
{"molecule": "CCCCCCCCC(F)(F)C(F)(F)C(F)(F)C(F)(F)C(F)(F)C(F)(F)F", "outcome": "inactive"}
{"molecule": "O=C(O)C(F)(OC(F)(F)C(F)(OC(F)(F)C(F)(F)C(F)(F)F)C(F)(F)F)C(F)(F)F", "note": "(stereo not given)", "outcome": "inactive"}
{"molecule": "CN(C)Cc1ccccc1O", "outcome": "inactive"}
{"molecule": "O=C(O)C(F)(OC(F)(F)C(F)(OC(F)(F)C(F)(OC(F)(F)C(F)(F)C(F)(F)F)C(F)(F)F)C(F)(F)F)C(F)(F)F", "note": "(stereo not given)", "outcome": "inactive"}
{"molecule": "O=C(O)C=C(C(F)(F)F)C(F)(F)F", "outcome": "inactive"}
{"molecule": "O=S(=O)(OCC(F)F)C(F)(F)F", "outcome": "inactive"}
{"molecule": "CCCCCC=O", "outcome": "inactive"}
{"molecule": "CC(C)(C)c1ccc(OC2CCCCC2O)cc1", "note": "(stereo not given)", "AC50": "26.1 µM (active)"}
{"molecule": "O=C(Cl)C(F)(F)C(F)(F)C(F)(F)C(F)(F)C(F)(F)C(F)(F)C(F)(F)C(F)(F)F", "outcome": "inactive"}
{"molecule": "CC(=O)Nc1ccc(N=Nc2cc(C)ccc2O)cc1", "AC50": "49.4 µM (active)"}
{"molecule": "FC(F)(Br)C(F)(F)C(F)(F)C(F)(F)C(F)(F)C(F)(F)Br", "outcome": "inactive"}
{"molecule": "O=P(O)(O)OCCC(F)(F)C(F)(F)C(F)(F)C(F)(F)C(F)(F)C(F)(F)F", "outcome": "inactive"}
{"molecule": "NC(=O)C(F)(F)C(F)(F)C(F)(F)C(F)(F)F", "outcome": "inactive"}
{"molecule": "C=CC(=O)OCC(F)(F)C(F)(F)C(F)(F)C(F)(F)COC(=O)C=C", "outcome": "inactive"}
{"molecule": "CCCCCCS", "outcome": "inactive"}
{"molecule": "O=C(O)C(F)(F)C(F)(F)C(F)(F)C(F)(F)C(F)(F)C(F)(F)C(F)(F)C(F)(F)Cl", "outcome": "inactive"}
{"molecule": "CS(C)(=O)=O", "outcome": "inactive"}
{"molecule": "O=C(O)C(F)(F)C(F)(F)C(F)(F)C(F)(F)C(F)(F)C(F)(F)C(F)(F)C(F)(F)C(F)(F)C(F)F", "outcome": "inactive"}
{"molecule": "O=C(C=Cc1ccccc1)OCC=Cc1ccccc1", "outcome": "inactive"}
{"molecule": "Nc1ccc([N+](=O)[O-])cc1O", "outcome": "inactive"}
{"molecule": "Cc1cccc(N(C)C)c1", "outcome": "inactive"}
{"molecule": "FC(F)(F)C(F)(F)C(F)(F)N(C(F)(F)C(F)(F)C(F)(F)F)C(F)(F)C(F)(F)C(F)(F)F", "outcome": "inactive"}
{"molecule": "OCC(F)(F)C(F)(F)C(F)(F)C(F)(F)C(F)(F)C(F)(F)F", "AC50": "282 µM (active)"}
{"molecule": "OCC(F)(F)C(F)(F)C(F)(F)C(F)F", "outcome": "inactive"}
{"molecule": "CCN(Cc1cccc(S(=O)(=O)O)c1)c1ccc(C(=C2C=CC(=[N+](CC)Cc3cccc(S(=O)(=O)O)c3)C=C2)c2ccc(O)cc2S(=O)(=O)[O-])cc1", "outcome": "inactive"}
{"molecule": "FC(F)(F)C(F)(F)C(F)(F)CI", "outcome": "inactive"}
{"molecule": "CCCCCCOC(=O)c1ccccc1O", "outcome": "inactive"}
{"molecule": "CCC(=O)OCCc1ccccc1", "outcome": "inactive"}
{"molecule": "FC(F)(F)C(F)(F)C(F)(F)C(F)(F)C(F)(F)C(F)(F)C(F)(F)Br", "outcome": "inactive"}
